Laboratory results: PubChem BioAssay AID1159580 (chemical genetic matrix, 2015)
Screen size: about 5,500 compounds; about 2,000 (36%) were called active. Roughly 18% stayed inconclusive and do not appear here. Cut-off read from the data, not from the text of the source: active = normalized growth mostly below about 0.91 (no sharp cut-off); inconclusive = no clear call, values can overlap the other calls; inactive = mostly above about 0.92. Some of the results follow.

Assay: chemical genetic growth profiling, strain panel (AID 1159580);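 note: tested at 20 µM; growth read once vehicle control cultures reached saturation at 30 °C; 1 = growth at the plate median or of vehicle wells; lower values mean less growth of the strain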
Settings: growth OD
[1] = S. cerevisiae deletion strains, locus YAL040C, strain CLN3, stronger effect = lower value
[2] = S. cerevisiae deletion strains, locus YCL061C, strain MRC1 (second series), stronger effect = lower value
[3] = S. cerevisiae deletion strains, locus YER002W, strain NOP16, stronger effect = lower value
[4] = S. cerevisiae deletion strains, locus YGR078C, strain PAC10, stronger effect = lower value
[5] = S. cerevisiae deletion strains, locus YMR263W, strain SAP30, stronger effect = lower value
[6] = S. cerevisiae deletion strains, locus YMR307W, strain GAS1, stronger effect = lower value
[7] = S. cerevisiae deletion strains, locus YNL175C, strain NOP13, stronger effect = lower value
[8] = S. cerevisiae deletion strains, locus YNL197C, strain WHI3, stronger effect = lower value
[9] = S. cerevisiae deletion strains, locus YNL224C, strain SQS1, stronger effect = lower value
[10] = S. cerevisiae deletion strains, locus YOR083W, strain WHI5 (second series), stronger effect = lower value
[11] = S. cerevisiae deletion strains, locus YPL055C, strain LGE1, stronger effect = lower value
[12] = S. cerevisiae deletion strains, locus YAL013W, strain DEP1, stronger effect = lower value
[13] = S. cerevisiae deletion strains, locus YBR229C, strain ROT2, stronger effect = lower value
[14] = S. cerevisiae deletion strains, locus YDL101C, strain DUN1, stronger effect = lower value
[15] = S. cerevisiae deletion strains, locus YDR150W, strain NUM1, stronger effect = lower value
[16] = S. cerevisiae deletion strains, locus YEL061C, strain CIN8, stronger effect = lower value
[17] = S. cerevisiae deletion strains, locus YHR030C, strain SLT2, stronger effect = lower value
[18] = S. cerevisiae deletion strains, locus YHR087W, strain rtc3, stronger effect = lower value
[19] = S. cerevisiae deletion strains, locus YJR043C, strain POL32, stronger effect = lower value
[20] = S. cerevisiae deletion strains, locus YJR075W, strain HOC1, stronger effect = lower value
[21] = S. cerevisiae deletion strains, locus YLR039C, strain RIC1, stronger effect = lower value
[22] = S. cerevisiae deletion strains, locus YLR058C, strain SHM2 (second series), stronger effect = lower value
[23] = S. cerevisiae deletion strains, locus YLR085C, strain ARP6, stronger effect = lower value
[24] = S. cerevisiae deletion strains, locus YLR262C, strain YPT6, stronger effect = lower value
[25] = S. cerevisiae deletion strains, locus YML094W, strain GIM5, stronger effect = lower value
[26] = S. cerevisiae deletion strains, locus YMR219W, strain ESC1, stronger effect = lower value
[27] = S. cerevisiae deletion strains, locus YNL153C, strain GIM3, stronger effect = lower value
[28] = S. cerevisiae deletion strains, locus YNL298W, strain CLA4 (second series), stronger effect = lower value
[29] = S. cerevisiae deletion strains, locus YNL322C, strain KRE1, stronger effect = lower value
[30] = S. cerevisiae deletion strains, locus YNR030W, strain Alg12, stronger effect = lower value
[31] = S. cerevisiae deletion strains, locus YPL241C, strain CIN2, stronger effect = lower value
[32] = S. cerevisiae deletion strains, locus YPR135W, strain CTF4, stronger effect = lower value
[33] = S. cerevisiae strains, strain wild type, stronger effect = lower value
[34] = S. cerevisiae deletion strains, locus YDL134C, strain PPH21, stronger effect = lower value
[35] = S. cerevisiae deletion strains, locus YNL128W, strain TEP1, stronger effect = lower value
[36] = S. cerevisiae deletion strains, locus YOL006C, strain TOP1, stronger effect = lower value

Measured: normalized growth

COc1ccccc1N1CCN(CCCCNC(=O)c2ccc3ccccc3c2)CC1
inactive: [1] 0.951 | [2] 0.988 | S. cerevisiae deletion strains, locus YDR363W, strain ESC2, stronger effect = lower value 1.03 | [3] 0.996 | [4] 0.981 | [5] 0.978 | [6] 0.995 | [7] 1.03 | [8] 1.01 | [9] 0.983 | [10] 1.06 | [11] 0.999

COc1ccccc1C1CCN(Cc2ccc3ccccc3c2)CC1
inactive: [12] 0.981 | [13] 0.965 | [14] 0.973 | [15] 1 | [16] 0.915 | [4] 0.986 | [18] 0.987 | [19] 1.01 | [20] 0.99 | [21] 0.98 | [22] 0.985 | [23] 0.91 | [24] 0.904 | [25] 0.885 | [26] 1 | [5] 1.01 | [27] 0.962 | [28] 0.888 | [29] 0.989 | [30] 0.963 | [11] 1.02 | [31] 0.911 | [32] 0.773
active: [17] 0.529 | [33] 0.885

COc1ccccc1C1CCN(C(=O)c2ccc(F)cc2)CC1
inactive: [12] 0.981 | [13] 0.986 | S. cerevisiae deletion strains, locus YCL061C, strain MRC1, stronger effect = lower value 0.989 | [14] 0.994 | [34] 0.983 | [15] 0.988 | [16] 0.965 | [4] 0.982 | [17] 0.754 | [18] 1.01 | [19] 0.987 | [20] 1 | [21] 1.03 | [22] 0.981 | [23] 0.901 | [24] 1.01 | [25] 0.944 | [26] 0.976 | [5] 0.994 | [35] 0.986 | [27] 0.989 | [28] 0.982 | [29] 0.978 | [30] 0.967 | [36] 0.852 | [11] 0.926 | [32] 0.975

Nc1cc(Cl)c(NC2=NCCN2)c(Cl)c1
inactive: [1] 0.982 | [2] 1 | [3] 1 | S. cerevisiae deletion strains, locus YGR229C, strain SMI1, stronger effect = lower value 1.01 | [20] 0.998 | [35] 1 | [27] 0.987 | [7] 1.02 | [8] 1 | [9] 1.02 | [10] 1.04 | [31] 1

C/C(=N/NC(N)=S)c1ccccn1
inactive: S. cerevisiae deletion strains, locus YAR019C, strain CDC15, stronger effect = lower value 0.962 | S. cerevisiae deletion strains, locus YBL105C, strain PKC1, stronger effect = lower value 0.98 | S. cerevisiae deletion strains, locus YBR135W, strain CKS1, stronger effect = lower value 0.971 | S. cerevisiae deletion strains, locus YBR136W, strain MEC1, stronger effect = lower value 0.962 | S. cerevisiae deletion strains, locus YBR160W, strain CDC28, stronger effect = lower value 0.985 | S. cerevisiae deletion strains, locus YDL017W, strain CDC7, stronger effect = lower value 0.987 | S. cerevisiae deletion strains, locus YDL028C, strain MPS1, stronger effect = lower value 0.97 | [14] 0.982 | S. cerevisiae deletion strains, locus YDL108W, strain KIN28, stronger effect = lower value 0.97 | S. cerevisiae deletion strains, locus YDL132W, strain cdc53, stronger effect = lower value 0.949 | S. cerevisiae deletion strains, locus YDL214C, strain PRR2, stronger effect = lower value 0.932 | S. cerevisiae deletion strains, locus YDR052C, strain DBF4, stronger effect = lower value 0.963 | S. cerevisiae deletion strains, locus YDR054C, strain cdc34, stronger effect = lower value 0.944 | S. cerevisiae deletion strains, locus YDR226W, strain ADK1, stronger effect = lower value 0.971 | S. cerevisiae deletion strains, locus YDR477W, strain SNF1, stronger effect = lower value 0.878 | S. cerevisiae deletion strains, locus YER123W, strain YCK3, stronger effect = lower value 0.874 | S. cerevisiae deletion strains, locus YER133W, strain GLC7, stronger effect = lower value 0.889 | S. cerevisiae deletion strains, locus YFL009W, strain cdc4, stronger effect = lower value 0.939 | S. cerevisiae deletion strains, locus YFL029C, strain CAK1, stronger effect = lower value 0.945 | S. cerevisiae deletion strains, locus YFR003C, strain YPI1, stronger effect = lower value 0.985 | S. cerevisiae deletion strains, locus YFR019W, strain FAB1, stronger effect = lower value 0.908 | S. cerevisiae deletion strains, locus YFR028C, strain CDC14, stronger effect = lower value 0.962 | S. cerevisiae deletion strains, locus YGR040W, strain KSS1, stronger effect = lower value 0.875 | S. cerevisiae deletion strains, locus YGR052W, strain FMP48, stronger effect = lower value 0.951 | S. cerevisiae deletion strains, locus YGR092W, strain DBF2, stronger effect = lower value 0.833 | [17] 0.861 | S. cerevisiae deletion strains, locus YHR079C, strain IRE1, stronger effect = lower value 0.779 | S. cerevisiae deletion strains, locus YHR082C, strain KSP1, stronger effect = lower value 0.932 | S. cerevisiae deletion strains, locus YHR205W, strain SCH9, stronger effect = lower value 0.957 | S. cerevisiae deletion strains, locus YIL147C, strain SLN1, stronger effect = lower value 0.958 | S. cerevisiae deletion strains, locus YJL095W, strain BCK1, stronger effect = lower value 0.871 | S. cerevisiae deletion strains, locus YJL128C, strain PBS2, stronger effect = lower value 0.975 | S. cerevisiae deletion strains, locus YJL157C, strain FAR1, stronger effect = lower value 0.88 | S. cerevisiae deletion strains, locus YJR016C, strain ILV3, stronger effect = lower value 0.967 | S. cerevisiae deletion strains, locus YJR066W, strain TOR1 (second series), stronger effect = lower value 0.874 | S. cerevisiae deletion strains, locus YJR066W, strain TOR1, stronger effect = lower value 0.881 | S. cerevisiae deletion strains, locus YKL048C, strain ELM1, stronger effect = lower value 0.941 | S. cerevisiae deletion strains, locus YKL067W, strain YNK1, stronger effect = lower value 0.951 | S. cerevisiae deletion strains, locus YKL101W, strain HSL1, stronger effect = lower value 0.91 | S. cerevisiae deletion strains, locus YKL193C, strain SDS22, stronger effect = lower value 0.971 | S. cerevisiae deletion strains, locus YKL203C, strain TOR2, stronger effect = lower value 0.9 | S. cerevisiae deletion strains, locus YLR113W, strain HOG1, stronger effect = lower value 0.93 | S. cerevisiae deletion strains, locus YLR133W, strain CKI1, stronger effect = lower value 0.911 | S. cerevisiae deletion strains, locus YLR403W, strain SFP1, stronger effect = lower value 0.843 | S. cerevisiae deletion strains, locus YML070W, strain DAK1, stronger effect = lower value 0.918 | S. cerevisiae deletion strains, locus YMR001C, strain CDC5, stronger effect = lower value 0.967 | S. cerevisiae deletion strains, locus YMR205C, strain PFK2 (second series), stronger effect = lower value 0.945 | S. cerevisiae deletion strains, locus YMR277W, strain FCP1, stronger effect = lower value 0.978 | S. cerevisiae deletion strains, locus YNL006W, strain LST8, stronger effect = lower value 0.988 | S. cerevisiae deletion strains, locus YNL020C, strain ARK1, stronger effect = lower value 0.917 | S. cerevisiae deletion strains, locus YNL161W, strain CBK1, stronger effect = lower value 0.978 | S. cerevisiae deletion strains, locus YNL183C, strain NPR1, stronger effect = lower value 0.895 | S. cerevisiae deletion strains, locus YNL207W, strain RIO2, stronger effect = lower value 0.936 | S. cerevisiae deletion strains, locus YNL222W, strain SSU72, stronger effect = lower value 0.977 | S. cerevisiae deletion strains, locus YNL307C, strain MCK1 (second series), stronger effect = lower value 0.862 | S. cerevisiae deletion strains, locus YOL078W, strain AVO1, stronger effect = lower value 0.964 | S. cerevisiae deletion strains, locus YOL136C, strain PFK27, stronger effect = lower value 0.957 | S. cerevisiae deletion strains, locus YOR061W, strain CKA2, stronger effect = lower value 0.891 | S. cerevisiae deletion strains, locus YOR119C, strain RIO1, stronger effect = lower value 0.906 | S. cerevisiae deletion strains, locus YOR231W, strain MKK1, stronger effect = lower value 0.875 | S. cerevisiae deletion strains, locus YOR329C, strain SCD5, stronger effect = lower value 0.968 | S. cerevisiae deletion strains, locus YPL031C, strain PHO85, stronger effect = lower value 0.863 | S. cerevisiae deletion strains, locus YPL153C, strain RAD53, stronger effect = lower value 0.828 | S. cerevisiae deletion strains, locus YPL204W, strain HRR25, stronger effect = lower value 0.85 | S. cerevisiae deletion strains, locus YPL209C, strain IPL1, stronger effect = lower value 0.98 | S. cerevisiae deletion strains, locus YPL256C, strain CLN2, stronger effect = lower value 0.951 | S. cerevisiae deletion strains, locus YPR025C, strain CCL1, stronger effect = lower value 0.975 | S. cerevisiae deletion strains, locus YPR106W, strain ISR1, stronger effect = lower value 0.984 | S. cerevisiae deletion strains, locus YPR111W, strain DBF20, stronger effect = lower value 0.983 | S. cerevisiae deletion strains, strain NNK1, stronger effect = lower value 0.993 | S. cerevisiae deletion strains, strain TSCII, stronger effect = lower value 0.975

CNC(=S)NN=C(N)c1ccccn1
inactive: [12] 1.02 | [13] 1.02 | [14] 0.972 | [34] 0.963 | [15] 1.04 | [16] 0.93 | [4] 1.01 | [17] 0.786 | [18] 1.05 | S. cerevisiae deletion strains, locus YJL187C, strain SWE1, stronger effect = lower value 1.01 | [19] 1.01 | [20] 1.01 | [22] 1.01 | [26] 1.01 | [5] 1.01 | [27] 0.989 | [29] 1.04 | [11] 1.03 | [32] 0.7
active: S. cerevisiae deletion strains, locus YKL190W, strain CNB1, stronger effect = lower value 0.521 | [21] 0.519 | [23] 0.484 | [24] 0.698 | [25] 0.831 | [6] 0.525 | [28] 0.75 | [30] 0.669 | [36] 0.167 | [31] 0.682 | [33] 0.64
